Compound activity as filed in PubChem.
MARV entry inh: inhibitors of Marburg virus binding or cell entry | Marburg virus pseudotyped entry inhibition, cell reporter | Potency, µM (highest dose often 37.8 µM), without a hit: at the highest dose activity change, negative = inhibition, hits mostly inhibitors | actives 1.8% (n = 300,000) | AID 540276; calls by dose curve; tested in HEK293 cells; note: potency is the fitted concentration of half-maximal effect
HCMV antiviral: blocks human cytomegalovirus replication; actives 4.5% (n = 410,000); HFF cells, HCMV-luciferase reporter, 72 h; stronger effect = lower value; AID 1259415; activity change, negative = inhibition, % at 57.5 µM; in the data active = activity change below about -60%; inconclusive = no clear call, values can overlap the other calls; inactive = above about -39%
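Two compound doses tested in HFFs infected with HCMV-luciferase, MOI 1 PFU/cell, 72 h at 37C. Lysate luminescence read with OneGlo; data normalized against buffer-only and 10uM Salinomycin inhibitor controls.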
FMDV antiviral: antivirals against foot and mouth disease virus; FMDV antiviral cell-based qHTS; Potency, µM (doses to about 57.9 µM), for inactives: at the top dose activity change, negative = inhibition, actives largely listed as inhibitors; actives 1.2% (n = 410,000); calls by dose curve; tested in HEK293T cells; note: read-out not given here; potency is the fitted concentration of half-maximal effect; nearly all actives have a fitted effect of over 45% in size
Lassa entry inh: blocks Lassa virus binding to or entry into cells; Lassa virus pseudotype entry inhibition, cell reporter; Potency, µM (titrated, usually from 37.9 µM), inactives show top-dose activity change, negative = inhibition, most hits filed as inhibitors; actives 1.2% (n = 300,000); AID 540256; calls by dose curve; tested in HEK293 cells; note: potency is the fitted concentration of half-maximal effect; nearly all actives have a fitted effect of over 50% in size
An asterisk follows results filed as active; ! = not confirmed by another sample; [ ] = dose if it differs, or a comment. A selection: hits, their analogues and other compounds. The true share with any hit is near 6.2%. % is set by controls: 0 for no effect and ±100 for the full control effect.

Results for COc1ccc(NC(=O)CCS(=O)(=O)c2ccc3c(c2)n(C)c(=O)c(=O)n3C)cc1Cl ?
MARV entry inh: 10%[46.1 µM]; HCMV antiviral: 16; FMDV antiviral: -12%; Lassa entry inh: -2%[46.1 µM]

What do the screens show for `N#CC(C#N)=C/C(C#N)=C(/N)N1CCN(c2ccc(Cl)cc2)CC1`?
MARV entry inh: -19%; HCMV antiviral: -16; FMDV antiviral: 18µM*; Lassa entry inh: 9%

What do the screens show for `CN1CN(c2ccccc2)C2(CCN(CCCSc3ccccc3NC(=O)/C=C/c3ccccc3)CC2)C1=O`?
MARV entry inh: inconclusive; HCMV antiviral: -66*; FMDV antiviral: 0%; Lassa entry inh: inconclusive

What do the screens show for `COc1ccc(/C=N/n2c(N)c(S(=O)(=O)c3cccs3)c3nc4ccccc4nc32)cc1OC`?
MARV entry inh: inconclusive; HCMV antiviral: -88*; FMDV antiviral: -24%; Lassa entry inh: -10%

How did COc1cccc(NC(=O)NCc2ccc3c(c2)CCN3C(=O)c2ccccc2)c1 do in these assays?
HCMV antiviral: 1; FMDV antiviral: -11%; Lassa entry inh: -26%[46.1 µM]

How did COc1ccc(N2CC(O)(c3ccc(C)cc3)[N+]3=C2CCCC3)cc1 (configuration not stated) do in these assays?
MARV entry inh: 7%[46.1 µM]; HCMV antiviral: 22; FMDV antiviral: 10%; Lassa entry inh: 2%

Results for Cc1ncc(-c2ccc(F)cc2)c(C2CCCN(Cc3cccc(O)c3)C2)n1 (configuration not stated) ?
FMDV antiviral: -11%

What do the screens show for `CCC[C@H]1[C@H](NCc2ccccc2)CC[C@@]23CCCN2C(=O)CCC[C@@H]13`?
HCMV antiviral: -7

Results for Oc1ccc(C2=NN(c3ccccc3)C(c3ccc(F)cc3)C2)cc1 (configuration not stated) ?
MARV entry inh: inconclusive; HCMV antiviral: 22; FMDV antiviral: inconclusive; Lassa entry inh: 11µM*

Results for Cc1ccc2cc(CN(CC3CCCO3)C(=S)Nc3ccccc3)c(=O)[nH]c2c1C (configuration not stated) ?
MARV entry inh: inconclusive; HCMV antiviral: -62*; FMDV antiviral: -23%; Lassa entry inh: inconclusive

Results for O=C(NCc1ccc(F)c(F)c1)c1cnc(N2CCN(Cc3ccccc3)C2=O)s1 ?
HCMV antiviral: -32

What do the screens show for `O=C(NCCc1nnc2n1CCN(Cc1ccsc1)CC2)c1ccc(F)cc1`?
FMDV antiviral: -8%

Results for O=C(c1ccc2c(c1)N(Cc1ccccc1)C(=O)c1ccccc1S2(=O)=O)N1CCCCCC1 ?
MARV entry inh: -24%[46.1 µM]; HCMV antiviral: -37; FMDV antiviral: 23%; Lassa entry inh: inconclusive

Results for CC(C)COC(=O)N1CCCCC1c1cc(C(=O)N2CCOCC2)no1 (configuration not stated) ?
HCMV antiviral: 9; FMDV antiviral: -4%

What do the screens show for `Cc1ccc2c(=O)cc(CSc3ncn[nH]3)[nH]c2c1C`?
HCMV antiviral: -21; FMDV antiviral: -18%; Lassa entry inh: 24%[46.1 µM]

Results for COc1ccc2nc(Nc3nc(CSc4nnc(C)s4)cc(=O)[nH]3)nc(C)c2c1 ?
MARV entry inh: 17%; Lassa entry inh: 11%

What do the screens show for `O=C(c1cccc(NS(=O)(=O)c2cccc(C(F)(F)F)c2)c1)N1CCOCC1`?
MARV entry inh: 8%; HCMV antiviral: -62*; FMDV antiviral: 17%; Lassa entry inh: -2%

How did COc1cccc(/C=N/Nc2ccc(C(=O)O)cc2)c1O do in these assays?
HCMV antiviral: -95*; FMDV antiviral: 3.5µM*

Results for COc1ccc(S(=O)(=O)c2c(C)c(NS(=O)(=O)c3ccccc3)cc(C)c2O)cc1 ?
MARV entry inh: -5%[46.1 µM]; HCMV antiviral: -63*!; FMDV antiviral: 2%; Lassa entry inh: 12%

Results for COc1ccc(/C=C2\SC(=O)N(CCNC(=O)Cc3coc4cc(C)ccc34)C2=O)cc1OC ?
MARV entry inh: inconclusive; HCMV antiviral: -99*; FMDV antiviral: 40µM*; Lassa entry inh: -2%

How did S=C(Nc1ccc(Cl)cc1Cl)NC1CCN(Cc2ccccc2)CC1 do in these assays?
MARV entry inh: inconclusive; HCMV antiviral: inconclusive; FMDV antiviral: -39%; Lassa entry inh: inconclusive

What do the screens show for `CC(=O)NC(Cc1cccc(C)c1)C(=O)NC1CCN(C(=O)c2ccc([N+](=O)[O-])cc2)CC1` (configuration not stated)?
MARV entry inh: -1%; HCMV antiviral: -74*; FMDV antiviral: 17%; Lassa entry inh: -6%

What do the screens show for `Cc1cc(C(=O)COC(=O)C2=NNC(=O)CC2)c(C)n1-c1ccccc1`?
MARV entry inh: 6%; HCMV antiviral: 0; FMDV antiviral: inconclusive; Lassa entry inh: -12%

Results for CCc1ccc(C(=O)Nc2nc3ccccc3[nH]2)cc1 ?
MARV entry inh: inconclusive; HCMV antiviral: -101*; FMDV antiviral: 5.6µM*; Lassa entry inh: inconclusive

What do the screens show for `CCOC(=O)c1cc(-c2ccc(C)cc2)n(CCC(=O)N2CCN(c3ccccn3)CC2)c1C`?
MARV entry inh: 21µM*; HCMV antiviral: -14; FMDV antiviral: inconclusive; Lassa entry inh: 16µM*

What do the screens show for `Cc1ccccc1Cn1c(=O)n(Cc2ccco2)c(=O)c2sc3ccccc3c21`?
MARV entry inh: inconclusive; HCMV antiviral: -69*; FMDV antiviral: 0%; Lassa entry inh: 0%[46.1 µM]

What do the screens show for `COc1cccc(OCc2cc(C3Nc4ccccc4C(=O)N3Cc3ccco3)ccc2OC)c1` (configuration not stated)?
MARV entry inh: inconclusive; HCMV antiviral: -21; FMDV antiviral: -21%; Lassa entry inh: 8.9µM*

How did COCCNc1nc(-c2ccccc2Cl)nc2ccccc12 do in these assays?
FMDV antiviral: -19%

What do the screens show for `CCOC(=O)c1cnc2ccccc2c1Nc1ccc2c(c1)OCCO2`?
MARV entry inh: -29%; HCMV antiviral: -70*; FMDV antiviral: inconclusive; Lassa entry inh: -25%

What do the screens show for `CC(=O)C(C(C)=O)c1c(Cl)c(O)c(O)c2c(C(=O)c3ccccc3)coc12`?
MARV entry inh: inconclusive; HCMV antiviral: -107*; FMDV antiviral: inconclusive; Lassa entry inh: 7.1µM*

What do the screens show for `O=C1c2ccccc2-c2onc3ccc(Oc4ccccc4)c1c23`?
MARV entry inh: inconclusive; HCMV antiviral: 38; FMDV antiviral: inconclusive; Lassa entry inh: 10µM*

How did CCCCN1CC(N(C)CCN(C)C)CS1(=O)=O (configuration not stated) do in these assays?
HCMV antiviral: -3; FMDV antiviral: -7%

Results for O=C(CSC1=NCCS1)N1CCN(c2ccc(Cl)cc2)CC1 ?
MARV entry inh: -24%[46.1 µM]; HCMV antiviral: -82*; FMDV antiviral: inconclusive; Lassa entry inh: -12%

What do the screens show for `CCCOc1ccccc1C(=O)N1CCC(c2nc3ccccc3s2)CC1`?
MARV entry inh: -22%[46.1 µM]; HCMV antiviral: -36; FMDV antiviral: 0%; Lassa entry inh: -27%[46.1 µM]

What do the screens show for `CCOc1ccc(N2C(=O)CCC2=O)cc1`?
MARV entry inh: 22%; HCMV antiviral: 67; FMDV antiviral: -13%; Lassa entry inh: 3%

What do the screens show for `CCc1nnc(NC(=O)CSc2nccn2Cc2ccc(F)cc2)s1`?
HCMV antiviral: 4; FMDV antiviral: -16%; Lassa entry inh: 15%[46.1 µM]
